# This is a sample that favours compounds with a hit; in the whole collection about 7.8% have one here.
# VACV Venus inh: inhibitors of vaccinia virus (Venus reporter) | Vaccinia virus Venus reporter expression, fluorescence | Potency, µM (top dose mostly 36.5 µM), for the others: at the highest dose activity change, negative = inhibition, actives largely listed as inhibitors | 0.46% of 330,000 active; calls by dose curve; tested in A549 cells; also: potency is read from the fitted curve at half-maximal effect; nearly all actives have a fitted effect of over 30% in size
# HCV inh: blocks hepatitis C virus | Huh7.5.1 HCVcc-Cre infection, luciferase reporter, 44 h | Potency, µM (titrated, usually from 41.8 µM), without a hit: top-dose activity change, negative = inhibition, actives largely listed as inhibitors | 3.4% of 340,000 active | AID 651820; active = well fitted inhibition curve with a large enough effect; inconclusive = small, poorly fitted or top-dose-only effect, or another doubt; inactive = no such curve, though single readings can be large or run the other way; also: potency is read from the fitted curve at half-maximal effect
#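 Antiviral activity was scored by luciferase reporter output from cells infected with HCVcc-Cre (~0.5 moi) in presence of compound, 44 h infection period, cells seeded 1,000/well 4 h prior.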
# Marburg entry inh: Marburg virus entry inhibition | Potency, µM (series often up to 37.8 µM), for the others: at the top dose activity change, negative = inhibition, actives largely listed as inhibitors | Marburg virus pseudotyped entry inhibition, cell reporter | 1.8% of 300,000 active | AID 540276; calls by dose curve; tested in HEK293 cells; also: potency is read from the fitted curve at half-maximal effect
# HCMV inh: human cytomegalovirus inhibition | HFF cells, HCMV-luciferase reporter, 72 h; hits give low values | activity change, negative = inhibition, % at 57.5 µM | 4.5% of 410,000 active | AID 1259415; in the data active = activity change below about -60%; inconclusive = no clear call, values can overlap the other calls; inactive = above about -39%
#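 After 16 h attachment at 37C, HFF cells received test compound and HCMV-luciferase (1 PFU/cell); reporter luminescence read 72 h later, data normalized against buffer-only and known inhibitor Salinomycin.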
# Vaccinia mCherry: inhibitors of vaccinia virus infection (mCherry reporter signal); Vaccinia virus mCherry reporter infection, fluorescence; Potency, µM (highest dose often 36.5 µM), without a hit: at the top dose activity change, negative = inhibition, most hits filed as inhibitors; 0.63% of 310,000 active; AID 720579; calls by dose curve; tested in A549 cells; also: potency is read from the fitted curve at half-maximal effect; nearly all actives have a fitted effect of over 35% in size
# Lassa entry inh: inhibitors of Lassa virus binding or cell entry. Lassa virus pseudotype entry inhibition, cell reporter. Potency, µM (doses to about 37.9 µM), for inactives: top-dose activity change, negative = inhibition, most hits filed as inhibitors. 1.2% of 300,000 active. AID 540256; calls by dose curve; tested in HEK293 cells; also: potency is read from the fitted curve at half-maximal effect; nearly all actives have a fitted effect of over 50% in size
# Active calls of the source: *; i = inactive; ? = inconclusive; nt = not tested or not shown; ! = not active in a repeat; [ ] = dose if it differs, or a comment. % is scaled to controls: 0 for no effect and ±100 for the full control effect.
SMILES,VACV Venus inh,HCV inh,Marburg entry inh,HCMV inh,Vaccinia mCherry,Lassa entry inh
Cc1cc(C)nc(N2CCN(C(=O)c3ccc(S(=O)(=O)N4CCCCCC4)cc3)CC2)n1,-7%,11µM*,2%[46.1 µM],-7,-15%,29%
C=CCOC(=O)C1=C(C)OC(N)=C(C#N)[C@H]1c1ccoc1,nt,nt,6%,nt,nt,nt
CC(=O)c1c(C)[nH]c(C(=O)OCc2ccc(F)cc2Cl)c1C,-23%,?,?,-68*,-6%,-16%
S=C(N/N=C/c1ccccc1Cl)Nc1cccc(Cl)c1Cl,nt,-27%,nt,-65*,nt,nt
COc1ccc2[nH]c3c(NCCN(C(C)C)C(C)C)ncnc3c2c1,-6%,?,11µM*,12,nt,-9%
CC(C)c1ccc(/C=N/Nc2cc(N3CCOCC3)nc(N3CCOCC3)n2)cc1,-12%,?,?,-38,-17%,?
Fc1ccc(C(OCCN2CCN(CCCc3ccccc3)CC2)c2ccc(F)cc2)cc1,nt,nt,7.1µM*,-99*,nt,3.7µM*
O=C(Nc1ccc(O)c(-c2nc3ccccc3o2)c1)c1sc2ccccc2c1Cl,1%,nt,nt,28,-8%,8%[46.1 µM]
CCCc1cc(NC(=O)COC(=O)c2nccnc2N)n(-c2ccccc2)n1,nt,-1%,nt,-104*,nt,nt
CCOC(=O)c1c(NC(=O)CSc2c[nH]c3ccccc23)sc2c1CCC2,-27%,?,?,58,?,?
C[C@H]1[C@@H](C(=O)N2CCCC2)CC(=O)C(=NOCc2ccccc2)C[C@H]1c1ccccc1,nt,nt,0%[14.2 µM],nt,nt,?
O=C(c1ccccc1)N1CCN(C(=O)c2ccccc2)c2ccccc21,-15%,3.2µM*,?,-100*,-12%,?
COc1ccc(-c2oc(=O)c3cc(OC)c(OC)cc3c2C#CCCO)cc1,-16%,3.2µM*,nt,-18,-23%,nt
O=C(Nc1cccc(-c2cccc(Cl)c2)c1)C1CCN(Cc2ccc(CO)o2)CC1,-19%,10µM*,-23%[46.1 µM],?,?,-10%[46.1 µM]
CC1C(=O)N(C)C(=O)c2nc[nH]c21 (stereo not given),nt,nt,?,nt,nt,15%
O=C(NCCc1ccccc1)c1ccc(CS(=O)(=O)c2ccc(Cl)cc2)o1,3%,19%,nt,-60*!,-3%,-28%[46.1 µM]
O=C(Nc1ccc(CN2CCOCC2)cc1)c1ccc(Br)cc1,nt,?,nt,-20,nt,nt
O=c1c2ccccc2nc2n1C(CSCc1ccc(Cl)cc1)CS2 (stereo not given),?,10µM*,?,?,nt,-22%
N/C(=N/OC(=O)c1ccccc1Cl)c1ncc([N+](=O)[O-])s1,-5%[7.34 µM],11µM*,?,36,-27%[7.34 µM],?
COc1cc(Nc2nc3ccccc3n3nnnc23)cc(OC)c1OC,-14%,-15%,nt,11,-5%,nt
COc1cc2c(cc1NC(=O)CSc1nnnn1-c1ccccc1)oc1ccccc12,-7%,-6%,?,3,nt,?
Cc1ccc2c(c1)N(C(=O)Nc1cccc3c1CCCC3)CCO2,-9%,nt,nt,-4,-18%,2%[46.1 µM]
CCO[C@H]1OC(C(=O)N2CCN(Cc3ccccc3)CC2)=C[C@@H](c2ccccc2)[C@@H]1CCCO,-3%,-23%,nt,-15,-14%,nt
CCc1ccc(OCC(=O)NC(NC(=S)Nc2ccccc2OC)C(Cl)(Cl)Cl)cc1 (stereo not given),-25%,?,-14%,-72*,?,-28%
Fc1ccc(-c2nn3ncccc3c2-c2ccnc(Nc3ccc4c(c3)OCCO4)n2)cc1,nt,nt,nt,nt,nt,7.9µM*
SMILES,VACV Venus inh,HCV inh,Marburg entry inh,HCMV inh,Vaccinia mCherry,Lassa entry inh
O=C(CSc1ccccc1Cl)N1CCC(c2nc3ccccc3s2)CC1,?,?,-15%,2,nt,2%
COc1ccc(CN2CCCC(n3cc(C(=O)N4CCCCC4)nn3)C2)c(OC)c1 (stereo not given),9%,nt,nt,nt,-10%,nt
O=C(NCc1ccco1)c1ccc(Cn2c(=O)c3ccccc3n(Cc3cccc(Cl)c3)c2=O)cc1,nt,?,?,-34,nt,-9%
COc1cccc(/C=N/Nc2snc(SC)c2C#N)c1,?,-31%,?,6,nt,5.6µM*
O=C(Nc1cccc(-c2cnc3ccccc3n2)c1)c1ccccc1,nt,?,-11%,-17,nt,2%
Cc1ccc(C)c(NC(=O)CN2CCN(C3CCCCC3)C(=O)C2=O)c1,-4%,nt,nt,6,-13%,2%[46.1 µM]
CCc1ccccc1NC(=O)COC(=O)c1cn(CC)c2nc(C)ccc2c1=O,5%,nt,2%[46.1 µM],11,2%,-13%[46.1 µM]
O=C1Cc2cc(CCN3CCN(c4nsc5ccccc45)CC3)c(Cl)cc2N1,nt,nt,?,nt,nt,5.8µM*
O=C(Nc1ccc2oc(-c3cccnc3)nc2c1)c1cccnc1,nt,-2%,0%,5,nt,2%
Cc1cc(C)nc(/N=C(\N)Nc2ccc(OCc3ccccc3)cc2)n1,?,10µM*,?,-75*,?,?
COc1ccc(C(=O)/C=C/c2ccccc2)c(O)c1,-8%,?,nt,-106*,-12%,nt
COc1cccc(-c2nc3cc4c(cc3cc2CN(C(=O)c2csc(C)n2)C2CC2)CCC4)c1OC,-24%,nt,nt,nt,?,nt
Cc1ccc(-c2nnc(NC(=O)CCS(=O)(=O)c3ccc(F)cc3)o2)c(C)c1,-15%,5%,?,4,-21%,-22%
COc1cccc(-c2cc3c(Nc4cccc(NC(C)=O)c4)nccc3n2C)c1,nt,nt,nt,-19,nt,nt
CCOc1ccc(-n2c(C)c(C(C)=O)c3cc(OC(C)=O)ccc32)cc1,nt,?,nt,-78*,nt,nt
COn1c(=O)c(-c2cccs2)[n+]([O-])c2ccccc21,-20%,?,?,3,-24%,0%
CCN1C(=O)c2ccccc2Sc2ccc(NC(=O)Nc3cc(C)cc(C)c3)cc21,?,nt,5%[46.1 µM],-99*,?,0%[46.1 µM]
COc1cc2c(OC(C)=O)c3c(c(-c4ccc5c(c4)OCO5)c2cc1OC)C(=O)OC3,?,?,nt,-93*,?,nt
Cc1ccc2onc(CC(=O)N3CCN(c4ccc(F)cc4)CC3)c2c1,-14%,nt,nt,-13,-5%,-25%[46.1 µM]
Cc1noc(C)c1-c1ccc2ncnc(NC3CC3)c2c1,1%,nt,nt,nt,-10%,nt
Cc1ccc(S(=O)(=O)Nc2cccc(-c3cn4ccsc4n3)c2)cc1,?,?,?,?,nt,4.5µM*
Cc1cc(C(=O)O/N=C(\N)c2ccc(C(C)(C)C)cc2)no1,nt,-26%,nt,-69*,nt,nt
CN1CCN(S(=O)(=O)c2ccc(NC(=O)c3cccc(S(=O)(=O)N4CCCC4)c3)cc2)CC1,?,?,-1%,6,-3%[1.46 µM],-12%

# Compound activity deposited in PubChem by National Center for Advancing Translational Sciences (NCATS).
